This assay concerns the target SHP2 N-SH2 domain T42A. As to the kind of experiment: log2 enrichment relative to wild-type ITIM peptide; higher = stronger binding.

B1: PD-1 ITIM pTyr223 peptide variant G224W (peptide)
chain: VFSVDYWELDF
The molecule B1 returned a log2 enrichment of -0.623.

B2: PD-1 ITIM pTyr223 peptide variant D222V (peptide)
chain: VFSVVYGELDF
With B2, the log2 enrichment was found to be 0.135.

B3: PD-1 ITIM pTyr223 peptide variant G224K (peptide)
chain: VFSVDYKELDF
Molecule B3 came in with a log2 enrichment of 2.48.

B4: PD-1 ITIM pTyr223 peptide variant E225F (peptide)
chain: VFSVDYGFLDF
B4 displayed a log2 enrichment of -0.82.

B5: PD-1 ITIM pTyr223 peptide variant S220H (peptide)
chain: VFHVDYGELDF
B5 registered a log2 enrichment of 0.0672.

B6: PD-1 ITIM pTyr223 peptide variant F219W (peptide)
chain: VWSVDYGELDF
Regarding B6, the log2 enrichment is -0.244.

B7: PD-1 ITIM pTyr223 peptide variant E225R (peptide)
chain: VFSVDYGRLDF
In the case of B7, the log2 enrichment was -0.382.

B8: PD-1 ITIM pTyr223 peptide variant D222R (peptide)
chain: VFSVRYGELDF
In the case of B8, the log2 enrichment was determined as 2.89.

B9: PD-1 ITIM pTyr223 peptide variant G224Y (peptide)
chain: VFSVDYYELDF
On to B9, for which the log2 enrichment is -0.792.

B10: PD-1 ITIM pTyr223 peptide variant L226I (peptide)
chain: VFSVDYGEIDF
B10 registered a log2 enrichment of -0.691.

B11: PD-1 ITIM pTyr223 peptide variant V221R (peptide)
chain: VFSRDYGELDF
As to B11, the log2 enrichment was -1.04.

B12: PD-1 ITIM pTyr223 peptide variant G224M (peptide)
chain: VFSVDYMELDF
B12 yielded a log2 enrichment of -0.224.

B13: PD-1 ITIM pTyr223 peptide variant D222H (peptide)
chain: VFSVHYGELDF
With B13, the log2 enrichment worked out at 1.68.

B14: PD-1 ITIM pTyr223 peptide variant L226Y (peptide)
chain: VFSVDYGEYDF
B14 came in with a log2 enrichment of -1.46.

B15: PD-1 ITIM pTyr223 peptide variant D222Y (peptide)
chain: VFSVYYGELDF
On to B15, for which the log2 enrichment amounted to 0.0176.

B16: PD-1 ITIM pTyr223 peptide variant V221M (peptide)
chain: VFSMDYGELDF
Take B16: the log2 enrichment is -0.943.

B17: PD-1 ITIM pTyr223 peptide variant F228L (peptide)
chain: VFSVDYGELDL
Turning to B17, the log2 enrichment was -1.19.

B18: PD-1 ITIM pTyr223 peptide variant S220V (peptide)
chain: VFVVDYGELDF
In turn, B18 displayed a log2 enrichment of -0.0553.

B19: PD-1 ITIM pTyr223 peptide variant G224L (peptide)
chain: VFSVDYLELDF
Turning to B19, the log2 enrichment is -0.0968.

B20: PD-1 ITIM pTyr223 peptide variant F219V (peptide)
chain: VVSVDYGELDF
Turning to B20, the log2 enrichment was -0.0583.

B21: PD-1 ITIM pTyr223 peptide variant V218K (peptide)
chain: KFSVDYGELDF
As for B21, the log2 enrichment is 0.439.

B22: PD-1 ITIM pTyr223 peptide variant V221F (peptide)
chain: VFSFDYGELDF
Molecule B22 displayed a log2 enrichment of -1.03.

B23: PD-1 ITIM pTyr223 peptide variant L226K (peptide)
chain: VFSVDYGEKDF
B23 returned a log2 enrichment of -1.37.

B24: PD-1 ITIM pTyr223 peptide variant F228V (peptide)
chain: VFSVDYGELDV
In turn, B24 had a log2 enrichment of -1.42.

B25: PD-1 ITIM pTyr223 peptide variant E225I (peptide)
chain: VFSVDYGILDF
Molecule B25 displayed a log2 enrichment of -0.312.

B26: PD-1 ITIM pTyr223 peptide variant V221L (peptide)
chain: VFSLDYGELDF
On to B26, for which the log2 enrichment is -0.962.

B27: PD-1 ITIM pTyr223 peptide variant F219Y (peptide)
chain: VYSVDYGELDF
As for B27, the log2 enrichment stood at 0.45.

B28: PD-1 ITIM pTyr223 peptide variant D227V (peptide)
chain: VFSVDYGELVF
On to B28, for which the log2 enrichment is -0.565.

B29: PD-1 ITIM pTyr223 peptide variant F228R (peptide)
chain: VFSVDYGELDR
On to B29, for which the log2 enrichment is -1.52.

B30: PD-1 ITIM pTyr223 peptide variant V218I (peptide)
chain: IFSVDYGELDF
With B30, the log2 enrichment is -0.151.

B31: PD-1 ITIM pTyr223 peptide variant V218Y (peptide)
chain: YFSVDYGELDF
Turning to B31, the log2 enrichment is -0.0716.

B32: PD-1 ITIM pTyr223 peptide variant F228H (peptide)
chain: VFSVDYGELDH
Molecule B32 had a log2 enrichment of -1.32.

B33: PD-1 ITIM pTyr223 peptide variant F228Y (peptide)
chain: VFSVDYGELDY
B33 returned a log2 enrichment of -1.37.

B34: PD-1 ITIM pTyr223 peptide variant F219R (peptide)
chain: VRSVDYGELDF
B34 had a log2 enrichment of 1.24.

B35: PD-1 ITIM pTyr223 peptide variant S220R (peptide)
chain: VFRVDYGELDF
The molecule B35 showed a log2 enrichment of 1.22.

B36: PD-1 ITIM pTyr223 peptide variant E225L (peptide)
chain: VFSVDYGLLDF
In turn, B36 displayed a log2 enrichment of -0.496.

B37: PD-1 ITIM pTyr223 peptide variant D222F (peptide)
chain: VFSVFYGELDF
B37 registered a log2 enrichment of -0.334.

B38: PD-1 ITIM pTyr223 peptide variant D227W (peptide)
chain: VFSVDYGELWF
In turn, B38 registered a log2 enrichment of -0.71.

B39: PD-1 ITIM pTyr223 peptide variant V221I (peptide)
chain: VFSIDYGELDF
As for B39, the log2 enrichment is -0.464.

B40: PD-1 ITIM pTyr223 peptide variant D227L (peptide)
chain: VFSVDYGELLF
B40 returned a log2 enrichment of -0.728.

B41: PD-1 ITIM pTyr223 peptide variant D227R (peptide)
chain: VFSVDYGELRF
Molecule B41 came in with a log2 enrichment of -0.941.

B42: PD-1 ITIM pTyr223 peptide variant S220F (peptide)
chain: VFFVDYGELDF
With B42, the log2 enrichment was -0.202.

B43: PD-1 ITIM pTyr223 peptide variant D227H (peptide)
chain: VFSVDYGELHF
Regarding B43, the log2 enrichment was -0.826.

B44: PD-1 ITIM pTyr223 peptide variant F228W (peptide)
chain: VFSVDYGELDW
For B44, the log2 enrichment came to 0.678.

B45: PD-1 ITIM pTyr223 peptide variant F228I (peptide)
chain: VFSVDYGELDI
Consider B45, for which the log2 enrichment was -1.45.

B46: PD-1 ITIM pTyr223 peptide variant V221K (peptide)
chain: VFSKDYGELDF
B46 yielded a log2 enrichment of -1.

B47: PD-1 ITIM pTyr223 peptide variant E225H (peptide)
chain: VFSVDYGHLDF
B47 gave a log2 enrichment of -0.301.

B48: PD-1 ITIM pTyr223 peptide variant D222I (peptide)
chain: VFSVIYGELDF
The molecule B48 yielded a log2 enrichment of -0.259.

B49: PD-1 ITIM pTyr223 peptide variant E225Y (peptide)
chain: VFSVDYGYLDF
Molecule B49 yielded a log2 enrichment of -0.767.

B50: PD-1 ITIM pTyr223 peptide variant S220M (peptide)
chain: VFMVDYGELDF
On to B50, for which the log2 enrichment is -0.0956.

B51: PD-1 ITIM pTyr223 peptide variant D222M (peptide)
chain: VFSVMYGELDF
Consider B51, for which the log2 enrichment is 0.307.

B52: PD-1 ITIM pTyr223 peptide variant E225K (peptide)
chain: VFSVDYGKLDF
On to B52, for which the log2 enrichment was 0.303.

B53: PD-1 ITIM pTyr223 peptide variant V221Y (peptide)
chain: VFSYDYGELDF
B53 yielded a log2 enrichment of 0.57.

B54: PD-1 ITIM pTyr223 peptide variant V221H (peptide)
chain: VFSHDYGELDF
Take B54: the log2 enrichment is -1.23.

B55: PD-1 ITIM pTyr223 peptide variant D222W (peptide)
chain: VFSVWYGELDF
Turning to B55, the log2 enrichment was -0.569.

B56: PD-1 ITIM pTyr223 peptide variant D227F (peptide)
chain: VFSVDYGELFF
Molecule B56 registered a log2 enrichment of -0.714.

B57: PD-1 ITIM pTyr223 peptide variant S220W (peptide)
chain: VFWVDYGELDF
Consider B57, for which the log2 enrichment was -0.544.

B58: PD-1 ITIM pTyr223 peptide variant L226H (peptide)
chain: VFSVDYGEHDF
Turning to B58, the log2 enrichment is -1.46.

B59: PD-1 ITIM pTyr223 peptide variant V218F (peptide)
chain: FFSVDYGELDF
The molecule B59 registered a log2 enrichment of -0.37.

B60: PD-1 ITIM pTyr223 peptide variant V218M (peptide)
chain: MFSVDYGELDF
B60 displayed a log2 enrichment of 0.0157.

Values taken from the supplement of paper PMC10369915.
